According to the supplement of paper PMC10849652:
Of roughly 7,900 targets only a part is listed; those with a hit were picked by preference. About 0.6% of all pairs of compound and target were hits. Unmarked numbers belong to inactive results.

Experiments:
Test in all cases: log2 fold change, soluble protein after heating vs DMSO (PISA); higher = thermal stabilisation; K562 cells, 10 uM, 30 min; active = over 0.2 and 3.5 SD of the protein, either way, in both replicates (recomputed)
[1] = compound: COC1=CC=C(C=C1)CN2C=CC3=C2C=C(C=C3)C(=O)NO
How it was run: (§1)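 K562 cells at 2×10^6 cells/mL were treated for 30 min with 10 μM compound, and aliquots were heated for 3 min over 48°C-58°C before pooling. Extraction used PBS with 0.5% NP-40 at 4°C, and soluble protein was the supernatant after 21,000xg for 90 min, measured by TMTpro 16plex LC-MS/MS with channel sums equalised. Thermal stability values, relative to control samples and from duplicates, are log2 fold changes.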

[2] = compound: CON(C)C(=O)N1N=C(c2cc(F)ccc2F)S[C@@]1(CCCN)c1ccccc1 [filanesib]
How it was run: as §1

[3] = compound: CO[C@H]1C[C@@H]2CC[C@@H](C)[C@@](O)(O2)C(=O)C(=O)N2CCCC[C@H]2C(=O)O[C@H]([C@H](C)C[C@@H]2CC[C@H](n3cnnn3)[C@H](OC)C2)CC(=O)[C@H](C)/C=C(\C)[C@@H](O)[C@@H](OC)C(=O)[C@H](C)C[C@H](C)/C=C/C=C/C=C/1C [zotarolimus]
How it was run: as §1

[4] = compound: COc1cc(C(=O)O)ccc1NC(=O)[C@@H]1N[C@@H](CC(C)(C)C)[C@](C#N)(c2ccc(Cl)cc2F)[C@H]1c1cccc(Cl)c1F [idasanutlin]
How it was run: as §1

[5] = compound: COc1cc(Nc2ncc3c(n2)-c2ccc(Cl)cc2C(c2c(F)cccc2OC)=NC3)ccc1C(=O)O [alisertib]
How it was run: as §1

[6] = compound: COc1cc2nc(-c3cc(F)ccc3O)nc(N[C@@H]3CNC[C@H]3C(C)(C)O)c2cc1OC
How it was run: as §1

[7] = compound: COc1cc2ncnc(Nc3ccc(F)c(Cl)c3)c2cc1OCCCN1CCOCC1 [gefitinib]
How it was run: as §1

[8] = compound: COc1cccc2cc(-c3nc([C@H]4CC[C@H](C(=O)O)CC4)n4ncnc(N)c34)[nH]c12
How it was run: as §1

[9] = compound: CS(=O)(=O)CCNCc1ccc(-c2ccc3ncnc(Nc4ccc(OCc5cccc(F)c5)c(Cl)c4)c3c2)o1 [lapatinib]
How it was run: as §1

[10] = compound: CS(=O)(=O)N1CCN(Cc2cc3nc(-c4cccc5[nH]ncc45)nc(N4CCOCC4)c3s2)CC1 [pictilisib]
How it was run: as §1

UniProt P53801, sequence (P53801 whole entry, looked up): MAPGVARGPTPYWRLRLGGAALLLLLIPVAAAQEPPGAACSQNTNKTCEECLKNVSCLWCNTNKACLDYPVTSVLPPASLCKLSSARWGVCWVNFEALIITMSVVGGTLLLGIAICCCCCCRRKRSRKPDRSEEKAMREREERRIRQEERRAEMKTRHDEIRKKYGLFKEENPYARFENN
UniProt Q16822, sequence (Q16822 whole entry, looked up): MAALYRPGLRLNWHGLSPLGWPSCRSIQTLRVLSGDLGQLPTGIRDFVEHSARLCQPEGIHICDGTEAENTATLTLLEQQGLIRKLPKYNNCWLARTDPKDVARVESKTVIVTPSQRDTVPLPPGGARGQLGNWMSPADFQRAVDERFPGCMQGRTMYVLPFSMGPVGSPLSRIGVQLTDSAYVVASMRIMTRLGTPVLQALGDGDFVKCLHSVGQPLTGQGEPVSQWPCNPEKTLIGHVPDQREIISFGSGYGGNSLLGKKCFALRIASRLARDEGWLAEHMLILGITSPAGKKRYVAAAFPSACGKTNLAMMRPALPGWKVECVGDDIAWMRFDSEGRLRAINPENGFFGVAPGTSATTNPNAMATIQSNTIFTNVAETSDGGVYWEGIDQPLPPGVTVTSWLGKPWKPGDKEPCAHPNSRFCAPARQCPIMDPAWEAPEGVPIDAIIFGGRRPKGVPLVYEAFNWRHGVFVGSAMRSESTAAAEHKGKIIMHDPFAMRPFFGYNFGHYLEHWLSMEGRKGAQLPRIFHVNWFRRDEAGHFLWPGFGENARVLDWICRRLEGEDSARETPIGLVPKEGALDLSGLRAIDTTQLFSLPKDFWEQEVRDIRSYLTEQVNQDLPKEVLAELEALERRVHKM
UniProt Q7Z7A4, sequence (Q7Z7A4 whole entry, looked up): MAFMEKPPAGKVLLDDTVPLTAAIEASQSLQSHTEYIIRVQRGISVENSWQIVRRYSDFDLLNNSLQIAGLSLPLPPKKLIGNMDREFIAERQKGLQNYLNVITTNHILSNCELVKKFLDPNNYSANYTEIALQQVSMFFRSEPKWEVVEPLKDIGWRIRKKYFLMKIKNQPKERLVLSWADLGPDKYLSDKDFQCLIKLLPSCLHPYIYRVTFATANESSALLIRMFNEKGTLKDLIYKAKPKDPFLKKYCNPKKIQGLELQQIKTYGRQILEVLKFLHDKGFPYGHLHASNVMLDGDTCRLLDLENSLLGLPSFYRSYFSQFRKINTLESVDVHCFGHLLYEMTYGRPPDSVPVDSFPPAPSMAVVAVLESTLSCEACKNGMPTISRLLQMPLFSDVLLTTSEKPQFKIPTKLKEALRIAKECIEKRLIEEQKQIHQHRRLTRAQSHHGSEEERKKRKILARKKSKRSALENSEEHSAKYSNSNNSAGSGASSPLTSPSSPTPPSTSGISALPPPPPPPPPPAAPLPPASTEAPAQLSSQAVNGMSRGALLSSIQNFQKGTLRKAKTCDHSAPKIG
UniProt Q9H307, sequence (Q9H307 whole entry, looked up): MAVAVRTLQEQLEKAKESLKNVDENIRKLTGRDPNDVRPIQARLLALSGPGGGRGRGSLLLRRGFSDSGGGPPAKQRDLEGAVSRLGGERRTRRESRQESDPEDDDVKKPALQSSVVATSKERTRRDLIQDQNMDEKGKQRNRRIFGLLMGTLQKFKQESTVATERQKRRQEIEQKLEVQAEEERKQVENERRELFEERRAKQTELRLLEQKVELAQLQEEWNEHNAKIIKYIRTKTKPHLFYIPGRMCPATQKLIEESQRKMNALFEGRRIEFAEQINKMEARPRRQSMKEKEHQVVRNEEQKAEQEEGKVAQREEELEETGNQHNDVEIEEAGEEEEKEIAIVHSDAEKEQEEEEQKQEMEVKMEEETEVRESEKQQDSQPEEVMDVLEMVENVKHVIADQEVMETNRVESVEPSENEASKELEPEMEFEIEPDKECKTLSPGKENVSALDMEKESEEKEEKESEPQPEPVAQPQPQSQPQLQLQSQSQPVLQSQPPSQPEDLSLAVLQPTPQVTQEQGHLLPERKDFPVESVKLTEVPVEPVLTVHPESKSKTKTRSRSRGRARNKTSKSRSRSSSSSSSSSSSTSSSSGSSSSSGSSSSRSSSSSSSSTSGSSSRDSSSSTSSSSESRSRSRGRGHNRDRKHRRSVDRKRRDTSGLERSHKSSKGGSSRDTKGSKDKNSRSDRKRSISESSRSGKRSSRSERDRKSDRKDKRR
UniProt O00628, sequence (O00628 whole entry, looked up): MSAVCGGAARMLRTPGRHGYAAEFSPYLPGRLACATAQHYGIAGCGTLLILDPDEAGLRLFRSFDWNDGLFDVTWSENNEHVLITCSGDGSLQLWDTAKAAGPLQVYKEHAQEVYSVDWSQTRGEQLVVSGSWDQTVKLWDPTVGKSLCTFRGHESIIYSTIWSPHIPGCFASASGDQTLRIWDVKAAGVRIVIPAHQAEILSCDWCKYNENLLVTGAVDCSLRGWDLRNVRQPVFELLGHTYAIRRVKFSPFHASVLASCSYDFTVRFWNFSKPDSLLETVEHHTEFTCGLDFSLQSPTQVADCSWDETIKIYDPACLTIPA
UniProt Q01970, sequence (Q01970 whole entry, looked up): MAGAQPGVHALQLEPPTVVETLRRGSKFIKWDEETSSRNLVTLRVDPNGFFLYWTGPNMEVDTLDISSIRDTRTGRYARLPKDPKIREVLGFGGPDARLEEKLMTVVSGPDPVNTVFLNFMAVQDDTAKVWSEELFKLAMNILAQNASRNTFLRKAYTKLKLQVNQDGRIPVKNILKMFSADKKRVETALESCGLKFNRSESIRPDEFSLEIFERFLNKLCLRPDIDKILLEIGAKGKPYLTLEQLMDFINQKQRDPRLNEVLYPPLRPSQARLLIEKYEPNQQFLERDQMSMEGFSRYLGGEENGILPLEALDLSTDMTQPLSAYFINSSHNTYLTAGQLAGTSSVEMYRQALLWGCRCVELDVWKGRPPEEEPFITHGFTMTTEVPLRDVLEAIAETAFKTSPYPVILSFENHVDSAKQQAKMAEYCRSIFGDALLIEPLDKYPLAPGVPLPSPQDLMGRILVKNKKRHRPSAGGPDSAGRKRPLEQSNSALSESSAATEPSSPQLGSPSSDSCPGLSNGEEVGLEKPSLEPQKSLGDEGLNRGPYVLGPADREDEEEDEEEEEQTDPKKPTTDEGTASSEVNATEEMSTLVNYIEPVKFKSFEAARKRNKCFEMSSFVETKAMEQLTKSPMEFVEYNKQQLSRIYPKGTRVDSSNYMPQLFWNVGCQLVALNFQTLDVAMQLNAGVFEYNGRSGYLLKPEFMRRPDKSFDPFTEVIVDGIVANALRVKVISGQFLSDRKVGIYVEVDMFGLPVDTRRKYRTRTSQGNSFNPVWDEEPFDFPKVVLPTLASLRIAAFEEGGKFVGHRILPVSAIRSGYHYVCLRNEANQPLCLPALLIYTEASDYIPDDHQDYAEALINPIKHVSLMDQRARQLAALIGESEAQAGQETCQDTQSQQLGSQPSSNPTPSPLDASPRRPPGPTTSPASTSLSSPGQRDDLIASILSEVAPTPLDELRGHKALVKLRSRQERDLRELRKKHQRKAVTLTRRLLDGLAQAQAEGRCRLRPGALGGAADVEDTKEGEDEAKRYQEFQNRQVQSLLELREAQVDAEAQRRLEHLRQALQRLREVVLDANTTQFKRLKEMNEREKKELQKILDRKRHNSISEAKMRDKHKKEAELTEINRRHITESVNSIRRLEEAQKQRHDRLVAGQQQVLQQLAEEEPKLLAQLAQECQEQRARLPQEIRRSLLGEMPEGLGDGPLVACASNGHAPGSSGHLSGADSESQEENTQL
UniProt P40425, sequence (P40425 whole entry, looked up): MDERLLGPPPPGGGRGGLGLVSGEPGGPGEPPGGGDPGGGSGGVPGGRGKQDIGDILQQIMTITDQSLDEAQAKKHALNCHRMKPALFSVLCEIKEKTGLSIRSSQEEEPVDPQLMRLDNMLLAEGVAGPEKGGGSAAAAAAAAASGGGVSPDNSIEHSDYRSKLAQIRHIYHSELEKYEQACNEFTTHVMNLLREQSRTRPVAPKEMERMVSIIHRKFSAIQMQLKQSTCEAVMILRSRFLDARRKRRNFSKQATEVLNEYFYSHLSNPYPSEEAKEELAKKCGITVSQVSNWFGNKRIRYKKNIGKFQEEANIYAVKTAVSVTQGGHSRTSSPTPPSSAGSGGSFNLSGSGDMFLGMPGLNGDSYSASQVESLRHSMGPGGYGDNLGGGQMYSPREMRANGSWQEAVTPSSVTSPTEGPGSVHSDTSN
UniProt Q96AD5, sequence (Q96AD5 whole entry, looked up): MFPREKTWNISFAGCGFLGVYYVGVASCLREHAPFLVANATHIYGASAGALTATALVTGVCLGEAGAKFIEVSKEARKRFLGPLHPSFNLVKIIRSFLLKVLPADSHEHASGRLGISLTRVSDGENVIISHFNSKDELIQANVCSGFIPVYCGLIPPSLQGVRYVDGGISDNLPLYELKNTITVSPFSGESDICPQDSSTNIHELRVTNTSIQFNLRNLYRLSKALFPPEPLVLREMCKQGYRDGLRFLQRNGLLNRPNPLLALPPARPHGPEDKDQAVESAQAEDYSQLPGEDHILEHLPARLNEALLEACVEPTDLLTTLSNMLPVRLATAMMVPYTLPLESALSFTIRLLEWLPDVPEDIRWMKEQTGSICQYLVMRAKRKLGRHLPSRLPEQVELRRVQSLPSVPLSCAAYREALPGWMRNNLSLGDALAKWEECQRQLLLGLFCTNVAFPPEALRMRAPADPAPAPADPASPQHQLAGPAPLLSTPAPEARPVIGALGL
UniProt P48556, sequence (P48556 whole entry, looked up): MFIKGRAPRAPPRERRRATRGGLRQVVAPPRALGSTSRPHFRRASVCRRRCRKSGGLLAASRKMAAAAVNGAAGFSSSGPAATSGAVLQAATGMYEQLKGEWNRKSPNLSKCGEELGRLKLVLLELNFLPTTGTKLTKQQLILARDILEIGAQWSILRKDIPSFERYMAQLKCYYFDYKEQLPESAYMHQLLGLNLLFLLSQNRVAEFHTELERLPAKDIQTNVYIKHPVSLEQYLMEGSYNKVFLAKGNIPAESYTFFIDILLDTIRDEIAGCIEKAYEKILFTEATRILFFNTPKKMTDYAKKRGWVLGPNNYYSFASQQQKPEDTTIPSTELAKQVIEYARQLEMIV

| Target | log2 fold change [1] | log2 fold change [2] | log2 fold change [3] | log2 fold change [4] | log2 fold change [5] | log2 fold change [6] | log2 fold change [7] | log2 fold change [8] | log2 fold change [9] | log2 fold change [10] |
| --- | --- | --- | --- | --- | --- | --- | --- | --- | --- | --- |
| POLR2B (UniProt P30876) | 0.034 | 0.031 | -0.012 | -0.039 | -0.057 | 0.214 | 0.064 | 0.007 | -0.018 | 0.076 |
| POLR3K (UniProt Q9Y2Y1) | -0.078 | -0.03 | -0.063 | 0.006 | -0.156 | 0.01 | -0.023 | 0.044 | 0.057 | -0.04 |
| PGGHG (UniProt Q32M88) | -0.022 | 0.073 | 0.024 | 0.162 | -0.123 | 0.082 | -0.062 | 0.041 | -0.08 | 0.042 |
| PPIL2 (UniProt Q13356) | 0.035 | 0.012 | 0.05 | -0.032 | 0.01 | 0.131 | 0.076 | -0.023 | -0.02 | 0.028 |
| PBX2 (UniProt P40425) | 0.132 | -0.055 | 0.115 | 0.102 | -0.027 | -0.114 | -0.02 | 0 | 0.014 | 0.01 |
| PLEKHM2 (UniProt Q8IWE5) | 0.007 | -0.09 | 0.053 | -0.083 | 0.044 | -0.041 | 0.075 | -0.041 | 0.084 | 0.011 |
| PEX7 (UniProt O00628) | 0.013 | -0.063 | 0.058 | -0.002 | -0.01 | -0.09 | -0.003 | 0.072 | -0.032 | 0.055 |
| PITRM1 isoform 2 (UniProt Q5JRX3) | -0.097 | -0.229 (active) | 0.124 | -0.047 | -0.009 | -0.026 | 0.137 | 0.035 | -0.04 | -0.032 |
| PXK (UniProt Q7Z7A4) | 0.105 | -0.005 | 0.021 | -0.035 | -0.057 | 0.069 | -0.001 | 0.015 | 0.03 | 0.127 |
| PCK2 (UniProt Q16822) | -0.339 (active) | -0.007 | 0.045 | -0.044 | -0.035 | 0.024 | -0.025 | 0.027 | -0.045 | 0.011 |
| PLD3 (UniProt Q8IV08) | -0.027 | -0.131 | -0.006 | 0.001 | -0.139 | 0.019 | 0.008 | 0.027 | -0.025 | 0.045 |
| PLA2G15 (UniProt Q8NCC3) | -0.041 | -0.076 | -0.007 | 0.01 | 0.095 | 0.03 | 0.001 | 0.056 | -0.001 | -0.01 |
| PBK (UniProt Q96KB5) | -0.01 | 0.056 | 0.112 | 0.027 | -0.032 | 0.014 | 0.084 | -0.169 | -0.001 | 0.086 |
| PTTG1IP (UniProt P53801) | -0.013 | -0.186 | -0.124 | -0.004 | -0.046 | 0.038 | 0.158 | 0.007 | -0.096 | 0.086 |
| PNPLA2 (UniProt Q96AD5) | -0.089 | -0.134 | 0.002 | -0.082 | 0.014 | -0.077 | -0.048 | 0.029 | -0.032 | 0.02 |
| PLCB3 (UniProt Q01970) | -0.004 | -0.118 | 0.007 | -0.044 | -0.05 | -0.008 | -0.003 | 0.013 | -0.028 | 0.055 |
| PIP4K2B (UniProt P78356) | 0.028 | -0.146 | 0.025 | -0.104 | -0.045 | 0.379 (active) | 0.035 | 0.207 | -0.026 | 0.022 |
| PELP1 (UniProt Q8IZL8) | -0.096 | -0.022 | 0.012 | 0.012 | -0.045 | -0.033 | -0.002 | 0.042 | 0.031 | -0.074 |
| PRKCG (UniProt P05129) | -0.071 | 0.019 | 0.118 | -0.011 | -0.01 | 0.098 | -0.025 | -0.17 | 0.055 | 0.113 |
| PJA2 (UniProt O43164) | -0.022 | 0.004 | -0.071 | 0.11 | -0.008 | 0.024 | -0.016 | 0.001 | -0.001 | -0.049 |
| PIGT (UniProt Q969N2) | -0.004 | 0 | 0.012 | -0.02 | -0.081 | 0.046 | -0.006 | -0.013 | 0.027 | -0.007 |
| PDS5B (UniProt Q9NTI5) | 0.065 | 0.104 | 0.037 | -0.07 | -0.05 | -0.188 | 0.123 | 0.078 | -0.206 | 0.066 |
| PNN (UniProt Q9H307) | -0.004 | 0.083 | -0.047 | 0.125 | -0.017 | -0.14 | 0.031 | 0.056 | -0.037 | -0.015 |
| PSMD8 (UniProt P48556) | -0.046 | 0.055 | -0.016 | 0.015 | -0.097 | -0.038 | -0.022 | -0.061 | 0.066 | 0.097 |
| PRKD2 isoform 3 (UniProt Q9BZL6) | -0.05 | -0.037 | -0.125 | 0.078 | -0.03 | -0.042 | -0.159 | 0.033 | -0.011 | -0.17 |
| PMM1 (UniProt Q92871) | -0.084 | 0.021 | -0.003 | 0.022 | -0.039 | 0.124 | 0.16 | 0.022 | -0.02 | -0.17 |
| POLR2D (UniProt O15514) | 0.02 | 0.009 | -0.029 | -0.083 | -0.159 | -0.021 | -0.001 | 0.043 | 0.017 | -0.026 |
| PTRHD1 (UniProt Q6GMV3) | -0.051 | 0.065 | -0.008 | 0.042 | -0.103 | -0.025 | 0.085 | 0.068 | -0.061 | 0.02 |
| PDE2A (UniProt O00408) | 0.172 | -0.118 | 0.001 | -0.089 | -0.053 | 0.134 | -0.004 | 0.027 | -0.014 | 0.148 |
| PRMT7 (UniProt Q9NVM4) | -0.174 | -0.072 | -0.008 | -0.004 | -0.073 | -0.037 | 0.05 | -0.018 | 0.026 | -0.009 |
